Rows were chosen to be rich in hits. Some 1.5% of all compounds tested hit in one or more screens of this group.
FEN1 inh = blocks human flap endonuclease 1; 390,000 compounds, 0.35% hits; Recombinant FEN1 flap cleavage, fluorescence, 15 min; Potency, µM (highest dose often 114 µM), inactives show top-dose activity change, negative = inhibition, actives largely listed as inhibitors; also: potency is read from the fitted curve at half-maximal effect; nearly all actives have a fitted effect of over 65% in size
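Nuclease activity of 10 nM FEN1 was measured after 15 min of room-temperature exposure to titrated compounds, by adding 50 nM flap substrate and reading plates at 0 and 15 min.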
PGK inhibitor = T. brucei PGK inhibition; Potency, µM (top dose mostly 57.5 µM), inactives show at the highest dose activity change, negative = inhibition, actives largely listed as inhibitors; 380,000 compounds, 0.043% hits; PGK/GAPDH coupled, Kinase-Glo luminescence, 60 min; P07378; also: potency is read from the fitted curve at half-maximal effect; nearly all actives have a fitted effect of over 60% in size
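Recombinant glycosomal PGK reaction used 1,3-bisphosphoglycerate generated in-well by GAPDH (100nM final) in 100mM TEA pH 7.6, 5mM MgCl2, 0.01% Tween-20. After 60 minutes at room temperature, ATP was read by Kinase-Glo Plus luminescence end-point.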
PI5P4K alpha inh = inhibitors of human PI5P4K alpha | max response, % | AID 652105 | PI5P4Kalpha enzyme, ADP-Glo luminescence, 60 min; hits give low values | P48426 | 330,000 compounds, 1.2% hits; active = max response of -50% or lower; inconclusive = between -30% and -50%; inactive = -30% or higher; also: value at the top dose of about 77 µM
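Quantitative HTS of the MLSMR library against PI5P4Kalpha with substrate. ATP added last at 5 microM final; room temperature, 60 minutes. Remaining ATP depleted, ADP converted and read as luminescence.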
TDP1 block = blocks human tyrosyl-DNA phosphodiesterase 1; Q9NUW8; recombinant TDP1, AlphaScreen DNA substrate cleavage; Potency, µM (series often up to 130 µM), for inactives: at the top dose activity change, negative = inhibition, hits mostly inhibitors; 350,000 compounds, 0.28% hits; also: potency is read from the fitted curve at half-maximal effect; nearly all actives have a fitted effect of over 40% in size
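Recombinant human Tdp1 (E. coli-expressed, 1 nM final) preincubated with compounds 15 min at room temperature, then 5'-biotin/3'-phosphotyrosine-FITC DNA substrate (15 nM final) added for 5 min. AlphaScreen beads (10 ug/ml final) added 10 min; cleavage lowers signal.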
WRN inhibitor = WRN helicase (human) inhibition | WRN helicase unwinding, fluorescent forked duplex, kinetic | Potency, µM (highest dose often 114 µM), inactives show top-dose activity change, negative = inhibition, hits mostly inhibitors | AID 651768 | 360,000 compounds, 0.46% hits | Q14191; also: potency is read from the fitted curve at half-maximal effect; nearly all actives have a fitted effect of over 55% in size
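WRN at 20 nM final was preincubated with compound for 15 min at room temperature; reaction started with 100 nM forked duplex oligonucleotide carrying fluorophore and quencher plus 2 mM ATP (final). Unwinding followed kinetically by red fluorescence (ex 525/em 598 nm).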
Tb PFK inh = inhibitors of T. brucei phosphofructokinase | O15648 | T. brucei PFK, ADP-Glo luminescence | Potency, µM (top dose mostly 57.5 µM), for inactives: at the top dose activity, negative = inhibition, most hits filed as inhibitors | 330,000 compounds, 0.17% hits | AID 485367;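 also: potency is read from the fitted curve at half-maximal effect; 0% = uninhibited 1x PFK enzyme wells and -100% = no-enzyme wells; nearly all actives have a fitted effect of over 60% in size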
Target sequence (O15648 whole entry, looked up): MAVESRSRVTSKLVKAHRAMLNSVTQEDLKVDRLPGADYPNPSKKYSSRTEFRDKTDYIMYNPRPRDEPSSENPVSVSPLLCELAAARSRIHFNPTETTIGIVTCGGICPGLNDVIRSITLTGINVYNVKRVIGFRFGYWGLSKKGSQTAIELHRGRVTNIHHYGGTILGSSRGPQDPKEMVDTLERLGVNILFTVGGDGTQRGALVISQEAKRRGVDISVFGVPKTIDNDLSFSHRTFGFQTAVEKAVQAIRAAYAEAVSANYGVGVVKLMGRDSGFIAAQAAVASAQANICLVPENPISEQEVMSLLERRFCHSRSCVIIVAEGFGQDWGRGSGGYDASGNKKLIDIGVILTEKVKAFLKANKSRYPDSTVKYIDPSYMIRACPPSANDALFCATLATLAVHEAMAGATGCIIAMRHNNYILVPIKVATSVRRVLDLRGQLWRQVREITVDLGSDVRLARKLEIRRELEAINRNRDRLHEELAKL
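In TEA buffer at pH 8.0 with 5 mM MgCl2, enzyme (1.25 nM) converted F6P (0.5 mM) and ATP (0.1 mM) for 45 min at room temperature. ADP product was read by luciferase luminescence.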
* marks the source's active call; other numbers are inactive results; i = inactive; ? = inconclusive; . = no result given; [ ] = dose if it differs, or a comment. Unless noted, calls follow the shape of the dose curve; as a rule, active = well fitted curve in the direction sought with a large enough effect; inconclusive = small, poorly fitted or top-dose-only effect, or another doubt; inactive = no such curve, though single readings can be large; an effect the other way counts as inactive or inconclusive. Unless noted, % is scaled to controls: 0 for no effect and ±100 for the full control effect.

SMILES | FEN1 inh | PGK inhibitor | PI5P4K alpha inh | TDP1 block | WRN inhibitor | Tb PFK inh
O=C(CC1SC(=O)N(c2ccccc2)C1=O)Nc1ccc(Cl)cc1 (centres undefined) | 0% | 1% | -9 | 3% | 25µM* | ?
CCOc1cc(-c2nc3ccccc3s2)ccc1O | -15% | 1% | 17 | 0% | -11% | 1%
C=CCNc1nnc(Cc2ccc(C(C)C)cc2)c(=O)[nH]1 | 3% | i | 0 | 50µM* | 13% | 3%
CCN1CCN(C2=CC3=CC(=C(C#N)C#N)CCC3CC2)CC1 (centres undefined) | -29% | -8% | -1 | 5% | 25µM* | -1%
Clc1nc(NCc2ccco2)c2ccccc2n1 | -21% | . | . | . | . | .
O=C(CNCc1ccco1)Nc1cccc(S(=O)(=O)N2CCCCC2)c1 | -4% | -2% | -8 | 7% | 4% | 1%
O=C(CCN1C(=O)/C(=C/c2cccs2)SC1=S)Nc1ccc(C(=O)O)c(O)c1 | -1% | -13% | -58* | 1% | -12%[11.6 µM] | 0%
Cc1c(C(=O)O)sc2nc(/C=C/c3cccc(O)c3)[nH]c(=O)c12 | ? | ? | -77* | . | ? | 9%
C[C@@](Cc1ccccc1)(C(=O)O)N1C(=O)c2ccc(C(=O)O)cc2C1=O | . | . | . | 8% | . | -1%
N#C/C(=C/c1ccc(-c2cccc([N+](=O)[O-])c2)o1)C(=O)Nc1nc(-c2cccs2)cs1 | 7% | 1% | -62* | . | -12% | .
Cc1ccnc(N=O)c1 | 50µM* | i | ? | . | 4% | 7%
O=C1CCc2cc([S+](=O)([O-])Nc3ccc(N[S+](=O)([O-])c4ccc5c(c4)CCC(=O)N5)cc3)ccc2N1 | . | . | . | 0% | . | .
Clc1ccc2nccnc2c1 | -26% | . | . | . | . | .
N#C/C(=C\c1ccc2c(c1)OCO2)C(N)=S | -10% | 4% | -6 | -4% | -12% | -1%
NC(=O)CSc1nc2scc(-c3ccco3)c2c(=O)n1-c1ccccc1 | ? | -13% | -70* | -5% | ? | -7%
O=C(CN1C(=O)S/C(=C\c2ccccn2)C1=O)Nc1ccccc1 | -7% | i | -2 | 0% | 11% | -12%
CN(C)/C=C/c1c([N+](=O)[O-])c2ccc(O)cc2n1-c1ccccc1 | -34% | -10% | -59* | 8% | -32% | -3%
COCCCNC(=O)c1c(NC(=O)Cc2coc3cc(C)ccc23)sc2c1CCCC2 | -2% | -2% | . | 7% | . | .
Cc1ccc(S(=O)(=O)Nc2cc(=O)[nH]c(SCC(=O)Nc3ccccc3Cl)n2)cc1 | -3% | -10% | -1 | 35µM* | -4% | 2%
Cc1ccc(Nc2n[nH]c(=S)s2)cc1 | . | -2% | -68* | . | 3% | .
COc1ccc2cc(C(C)C(=O)OC(C)C)ccc2c1 (centres undefined) | -18% | -7% | 13 | 79µM* | -30% | -1%
CC(=O)c1cccc(NC(=O)CNC(=O)c2sc3ccccc3c2Cl)c1 | 0% | -2% | -16 | . | -36% | -4%
COc1ccccc1CNC(=O)c1oc2ccc3c(c2c1C)C(=O)CC(C)(C)O3 | -19% | . | . | -1% | . | .
CC(C)(C)n1ncc2c(=O)n(Cc3ccc(F)cc3Cl)cnc21 | 5% | . | . | . | . | .
